{"source": "PubChem BioAssay (NCATS)", "note": "Values joined by “and” are separate entries in the source; they are usually repeats but may differ in a detail not shown here. Identical values can stand only once. Results filed as inconclusive are left out. Active and inactive are the calls of the source. Calls follow the shape of the dose curve; as a rule, active = well fitted activation curve with a large enough effect; inconclusive = small, poorly fitted or top-dose-only effect; inactive = no such curve, though single readings can be large or run the other way. Potency is read from the fitted curve at half-maximal effect."}
{"target": "Cellular tumor antigen p53 (Homo sapiens) (UniProt P04637)", "sequence (P04637 whole entry, looked up)": "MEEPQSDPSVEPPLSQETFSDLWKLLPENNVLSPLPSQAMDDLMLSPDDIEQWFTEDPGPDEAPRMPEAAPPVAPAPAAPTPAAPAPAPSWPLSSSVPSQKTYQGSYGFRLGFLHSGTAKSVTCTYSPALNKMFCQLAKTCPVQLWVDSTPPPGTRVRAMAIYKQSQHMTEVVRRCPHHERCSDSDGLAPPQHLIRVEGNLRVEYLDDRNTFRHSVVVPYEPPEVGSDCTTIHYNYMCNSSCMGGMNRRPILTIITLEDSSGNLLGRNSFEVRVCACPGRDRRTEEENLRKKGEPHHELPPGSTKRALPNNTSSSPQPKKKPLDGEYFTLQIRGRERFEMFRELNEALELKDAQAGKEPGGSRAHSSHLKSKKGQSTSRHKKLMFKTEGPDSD", "experiment": "Primary qHTS for small molecule compounds that upregulate eGFP-tagged delta133p53alpha (in N-terminal) cells. (AID 2060322); also: nearly all actives have a fitted effect of over 75% in size;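 as to activation: series mostly up to about 56 µM; 0% = DMSO vehicle and 100% = reference activator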", "settings": "NCI-H358 eGFP-delta133p53alpha fluorescence, 24 h; activation: hits give high values", "procedure,_shortened": "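NCI-H358 cells pre-induced 24 h with 10 ng/ml doxycycline to express N-terminal eGFP-delta133p53alpha, then dosed 24 h at 37C without doxycycline; fixed, Hoechst-stained, GFP intensity by laser scanning cytometry, normalized to DMSO (0%) and 57.5 uM 5-azacytidine (100%).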"}
{"smiles": "CCOC(=O)[C@H](CCc1ccccc1)N[C@@H](C)C(=O)N1Cc2cc(OC)c(OC)cc2C[C@H]1C(=O)O", "activation": "-5.86% (inactive)"}
{"smiles": "NCC(=O)CCC(=O)O", "activation": "-14.1% (inactive)"}
{"smiles": "Cc1cc(C(C)(C)C)c(O)c(C(C)(C)C)c1", "Potency": "21.9 µM (active)"}
{"smiles": "O=C(OOC(=O)c1ccccc1)c1ccccc1", "activation": "-15.1% (inactive)"}
{"smiles": "CCCCCCc1ccc(O)cc1O", "activation": "3.35% (inactive)"}
{"smiles": "CC(C)[N+]1(C)[C@@H]2CC[C@H]1CC(OC(=O)C(CO)c1ccccc1)C2", "note": "(stereo not given in full)", "activation": "33.8% (inactive)"}
{"smiles": "O=C(/C=C/c1ccc(O)c(O)c1)O[C@@H]1C[C@@](OC(=O)/C=C/c2ccc(O)c(O)c2)(C(=O)O)C[C@@H](O)[C@@H]1O", "activation": "11.9% (inactive)"}
{"smiles": "c1ccc(CNCCNCc2ccccc2)cc1", "activation": "2.51% (inactive)"}
{"smiles": "NC1CCN(c2nc3c(cc2F)c(=O)c(C(=O)O)cn3-c2ccc(F)cc2F)C1", "note": "(stereo not given)", "activation": "11.9% (inactive)"}
{"smiles": "Cc1c(NC(C)C)c(=O)n(-c2ccccc2)n1C", "activation": "11.7% (inactive)"}
{"smiles": "COc1ccc(-c2cc(=O)c3c(O)cc(O[C@@H]4O[C@H](CO[C@@H]5O[C@@H](C)[C@H](O)[C@@H](O)[C@@H]5O)[C@@H](O)[C@H](O)[C@@H]4O)cc3o2)cc1O", "activation": "-19% (inactive)"}
{"smiles": "Oc1ccccc1", "activation": "-1.69% (inactive)"}
{"smiles": "O=C1O[C@H]([C@@H](O)CO)C(O)=C1O", "activation": "-9.6% (inactive)"}
{"smiles": "CNc1c2c(nn1C)CCCC2", "activation": "-18.4% (inactive)"}
{"smiles": "CC(C)Nc1cccnc1N1CCN(C(=O)c2cc3cc(NS(C)(=O)=O)ccc3[nH]2)CC1", "activation": "-10.7% (inactive)"}
{"smiles": "CCC[C@@H]1C[C@@H](C(=O)N[C@@H]([C@H]2O[C@H](SC)[C@H](O)[C@@H](O)[C@H]2O)[C@@H](C)O)N(C)C1", "activation": "-5.08% (inactive)"}
{"smiles": "COc1nc(N)nc2c1ncn2[C@@H]1O[C@H](CO)[C@@H](O)[C@@H]1O", "activation": "-17.5% (inactive) and 19.2% (inactive)"}
{"smiles": "CS(=O)(=O)c1ccc([C@@H](O)[C@@H](CO)NC(=O)C(Cl)Cl)cc1", "activation": "15.3% (inactive) and 17.8% (inactive)"}
{"smiles": "COc1ccc(-c2oc3c(CC=C(C)C)c(OC4O[C@H](CO)[C@@H](O)[C@H](O)[C@@H]4O)cc(O)c3c(=O)c2OC2O[C@@H](C)[C@H](O)[C@@H](O)[C@@H]2O)cc1", "note": "(stereo not given in full)", "activation": "-27.6% (inactive)"}
{"smiles": "CC(=O)N(CC(O)CO)c1c(I)c(C(=O)NCC(O)CO)c(I)c(C(=O)NCC(O)CO)c1I", "note": "(stereo not given)", "activation": "-16.7% (inactive)"}
{"smiles": "CC(C)N(CCCNC(=O)Nc1ccc(C(C)(C)C)cc1)C[C@H]1O[C@@H](n2cc(Br)c3c(N)ncnc32)[C@H](O)[C@H]1O", "activation": "-20.1% (inactive)"}
{"smiles": "Nc1cccc(-c2csc(NC(=O)CCCCCCC(=O)NO)n2)c1", "activation": "139% (inactive)"}
{"smiles": "FC(F)(F)c1ccc(C=Cc2nc(COc3ccc(CCCCn4ccnn4)cc3)co2)cc1", "Potency": "24.3 µM (active)"}
{"smiles": "CC(C)(C)[N+]([O-])=Cc1ccc(S(=O)(=O)O)cc1S(=O)(=O)O", "activation": "-9.61% (inactive)"}
{"smiles": "CCOC(=O)c1cc(=O)c2c(OCC(COc3cccc4oc(C(=O)OCC)cc(=O)c34)OC(=O)[C@@H](N)CCCCN)cccc2o1", "Potency": "27.6 µM (active)"}
{"smiles": "COc1cc(S(N)(=O)=O)cc(C(=O)O)c1OC", "activation": "-2.82% (inactive)"}
{"smiles": "CCCSS/C(CCO)=C(\\C)N(C=O)Cc1cnc(C)nc1N", "Potency": "30.9 µM (active)"}
{"smiles": "O=C(O)C1(C(=O)O)CCC1.[NH2-].[NH2-].[Pt+2]", "activation": "0.565% (inactive)"}
{"smiles": "CC(=O)OCC[N+](C)(C)C", "activation": "15.3% (inactive)"}
{"smiles": "OCc1ccccc1O", "activation": "-1.69% (inactive)"}
{"smiles": "CC(C)NCC(O)c1ccc2ccccc2c1", "note": "(stereo not given)", "activation": "-2.82% (inactive)"}
{"smiles": "O=C1OCCN1/N=C/c1ccc([N+](=O)[O-])o1", "activation": "-3.35% (inactive)"}
{"smiles": "COc1cc(C(=O)NC2CCCNC2)cc(OC)c1OC", "note": "(stereo not given)", "activation": "-3.95% (inactive)"}
{"smiles": "COc1cc2c(cc1OC)CN(C(=O)[C@H](C)N[C@@H](CCc1ccccc1)C(=O)O)[C@H](C(=O)O)C2", "activation": "-10.7% (inactive)"}
{"smiles": "N[C@H](C(=O)O)c1ccc(O)cc1", "activation": "-13.4% (inactive)"}
{"smiles": "CCCCC(CC)CNC(=O)CC(C)OC(=O)CCC(=O)O", "note": "(stereo not given)", "activation": "11.7% (inactive)"}
{"smiles": "CN1CCN(CCCN2c3ccccc3Sc3ccc(S(=O)(=O)N(C)C)cc32)CC1", "activation": "6.69% (inactive)"}
{"smiles": "CC(C)=CCOc1ccc(/C=C/C(=O)c2ccc(OCC=C(C)C)cc2OCC(=O)O)cc1", "activation": "-1.67% (inactive)"}
{"smiles": "C=CS(=O)(=O)N1CCCN(c2cc(NCCC(=O)O)nc(-c3ccccn3)n2)CC1", "activation": "-4.47% (inactive)"}
{"smiles": "C[C@@H](O[C@H]1OCCN(Cc2n[nH]c(=O)[nH]2)[C@H]1c1ccc(F)cc1)c1cc(C(F)(F)F)cc(C(F)(F)F)c1", "activation": "7.53% (inactive)"}
